Test results published in PubChem BioAssay (NCI).
The panel holds about 83,000 compounds, 20% with a hit somewhere; the sample as a whole holds those more often.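 Testing used 96-well plates and a 48-hour single-concentration exposure. Example: -40 means 40% of the starting cells died.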 A number with no mark means an inactive call. Active and inactive are the calls of the source. Rule for the calls: active = growth percent below 10; inactive = the rest.

test system: HL-60(TB) leukemia; assay: NCI-60 one-dose screen, 48 h (100 = growth as untreated, 0 = no growth, -100 = all killed); conditions: 10 µM unless noted

Compound	growth
C=C1CC[C@@H]2[C@]3(C)COC(c4ccccc4)O[C@@H]3CC[C@@]2(C)[C@@H]1C/C=C1/C(=O)OCC1OC(C)=O (stereo partly specified)	-52.4% (active)
COC(=O)C[C@](O)(CCCC(C)(C)O)C(=O)O[C@H]1C(OC)=C[C@@]23CCCN2CCc2cc4c(cc2[C@@H]13)OCO4	-30.3% (active)
COc1cc(OC(F)(F)F)ccc1C(=O)Nc1sc2c(c1C#N)CCC(=O)C2	38%
COc1ccc(-c2ccc(SCC(=O)Nc3ccc(S(N)(=O)=O)cc3Br)nn2)cc1	94.9%
COc1ccc(C2CC(c3ccc(S(=O)(=O)NCCNc4nc(Nc5ccc(F)cc5)nc(N(C)C)n4)cc3)=Nc3c(N)nc(N)nc3N2)cc1 (stereo unspecified)	52.5%
Nc1nn2c(-c3cc4cc(Br)ccc4oc3=O)ccnc2c1N=Nc1ccc(S(N)(=O)=O)cc1	104%
